The text below walks through data of PubChem BioAssay (Tox21).

Inconclusive results are not listed. Activity calls are given as the source filed them. Unless noted, calls come from the whole dose curve; as a rule, active = well fitted curve in the direction sought with a large enough effect in the repeat runs; inconclusive = weak or mixed curves; inactive = no such curve, though single readings can be large; an effect the other way counts as inactive or inconclusive.

A short description of assay [1]: qHTS assay to identify small molecule antagonists of the thyroid receptor (TR) signaling pathway - cell viability counter screen (AID 743064). Note: nearly all actives have a fitted effect of over 50% in size. In outline:
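Viability of T3-stimulated (1 nM final) GH3.TRE-Luc cells is measured by CellTiter-Fluor fluorescence after 23.5 h compound exposure at 37 °C plus 30 min reagent incubation.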

Assay [2] can be described thus: qHTS assay to identify small molecule antagonists of the thyroid receptor (TR) signaling pathway (AID 743065). Note: series mostly up to about 70 µM; nearly all actives have a fitted effect of over 55% in size. The method in brief:
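GH3.TRE-Luc rat pituitary cells carrying two TR response elements driving luciferase were plated for 4 h, given compound plus 1 nM T3 (final), and incubated 23.5 h at 37 C. ONE-Glo luminescence measured reporter inhibition; CellTiter-Fluor fluorescence tracked cytotoxicity.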
On the technique in general: In qHTS, concentration-response curves come from the screen itself.

In assay [3] the test system is thyroid hormone receptor (rat, GH3 cells). The assay is described as follows: qHTS assay to identify small molecule agonists of the thyroid receptor (TR) signaling pathway (AID 743066; calls by dose curve).
Assay [4] is described as follows: qHTS assay to identify small molecule antagonists of the estrogen receptor alpha (ER-alpha) signaling pathway - cell viability counter screen (AID 743074; calls by dose curve;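 note: HEK293 cells carrying ER-alpha-UAS-bla reporter stimulated with 17beta-estradiol; nearly all actives have a fitted effect of over 45% in size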).
A short description of assay [5]: qHTS assay to identify small molecule antagonists of the estrogen receptor alpha (ER-alpha) signaling pathway using the BG1 cell line - cell viability counter screen (AID 743081).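 Note: compound given together with 17beta-estradiol as the ER stimulus; series mostly up to about 70 µM; nearly all actives have a fitted effect of over 45% in size.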
For assay [6], the target named is Aromatase (Homo sapiens) (UniProt P11511). The assay is described as follows: qHTS assay to identify aromatase inhibitors (AID 743083). Note: series mostly up to about 70 µM; nearly all actives have a fitted effect of over 55% in size.
Assay [7] in a line: qHTS assay to identify aromatase inhibitors - cell viability counter screen (AID 743084).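 Note: cells stimulated with testosterone during compound exposure; nearly all actives have a fitted effect of over 55% in size.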
The target in assay [8] is Aryl hydrocarbon receptor (Homo sapiens) (UniProt P35869). As to the kind of experiment: qHTS assay to identify small molecule that activate the aryl hydrocarbon receptor (AhR) signaling pathway (AID 743085).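 For activation: HG2L7.5c1 human HepG2 liver cells with stably integrated DRE-driven firefly reporter; series mostly up to about 70 µM.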 Note: nearly all actives have a fitted effect of over 15% in size. Note: potency is the fitted concentration of half-maximal effect. The method in brief: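 A multiplexed format paired cell viability (CellTiter-Fluor fluorescence) with AhR-dependent luciferase output (ONE-Glo luminescence) in the same wells of HepG2 DRE-luc cells after 24 h compound exposure at 37C.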

Assay [9] is described as follows: qHTS assay to identify small molecule that activate the aryl hydrocarbon receptor (AhR) signaling pathway - cell viability counter screen (AID 743086).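 Note: HepG2 liver cells carrying the AhR DRE luciferase reporter; series mostly up to about 70 µM; nearly all actives have a fitted effect of over 45% in size.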 In outline:
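HepG2-AhR-luc (HG2L7.5c1) cells, 4000/well, were preincubated 5 h at 37C, exposed to compound in qHTS format for 24 hr at 37C, then given CellTiter-Fluor for 30 min; viability was read as fluorescence in the reporter wells.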

The target of assay [10] is Peroxisome proliferator-activated receptor gamma (Homo sapiens) (UniProt P37231). The assay is described as follows: qHTS assay to identify small molecule agonists of the peroxisome proliferator-activated receptor gamma (PPARg) signaling pathway (AID 743094; active = well fitted activation curve with a large enough effect in the signal ratio in the repeat runs, not every such curve was filed as active; the % refers to the signal ratio). The method in brief:
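HEK293H PPARg-bla cells, 5 h settle at 37C/5% CO2; compound (DMSO) 17 h, 37C; B/G FRET substrate 1 h RT; fluorescence intensity read-out. qHTS format.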

A short description of assay [11]: qHTS assay to identify small molecule antagonists of the peroxisome proliferator-activated receptor gamma (PPARg) signaling pathway - cell viability counter screen (AID 743194). Note: nearly all actives have a fitted effect of over 55% in size. In outline: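 PPARg-UAS-bla HEK293H cells were plated, rested 5 h at 37 C, then treated with compounds plus rosiglitazone (50 nM final) for 17 h at 37 C; viability was then read by CellTiter-Glo luminescence after 30 min at room temperature.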

Assay [12] can be described thus: qHTS assay for small molecule agonists of the antioxidant response element (ARE) signaling pathway - cell viability counter screen (AID 743203; calls by dose curve; note: nearly all actives have a fitted effect of over 55% in size). The method in brief:
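Luminescence read-out (CellTiter-Glo, 30 min at room temperature) measured cell viability in the same wells as the ARE beta-lactamase reporter. HepG2 ARE-bla cells were treated with compounds for 16 hrs at 37C/5% CO2.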

The nature of assay [13]: qHTS assay for small molecule activators of the heat shock response signaling pathway - cell viability counter screen (AID 743209). Note: nearly all actives have a fitted effect of over 50% in size. In outline: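 HSE-bla HeLa; 1500 cells/well; overnight 37 C, 5% CO2; compound 5 h 37 C; LiveBLAzer B/G substrate 2.5 h RT; CellTiter-Glo 30 min RT; luminescence.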
Assay [14] has as its target Estrogen receptor (Homo sapiens) (UniProt P03372). As to the kind of experiment: qHTS assay to identify small molecule agonists of the estrogen receptor alpha (ER-alpha) signaling pathway (AID 743075; calls by dose curve;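 note: HEK293 GripTite cells with ER-alpha and UAS-driven beta-lactamase reporter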).
The target is the same in assay [15]. As to the kind of experiment: qHTS assay to identify small molecule agonists of the estrogen receptor alpha (ER-alpha) signaling pathway using the BG1 cell line (AID 743079). Note: nearly all actives have a fitted effect of over 20% in size.
A short description of assay [16]: qHTS assay to identify small molecule antagonists of the estrogen receptor alpha (ER-alpha) signaling pathway using the BG1 cell line (AID 743080; calls by dose curve;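 note: BG1 cells stimulated with 17beta-estradiol alongside compound; series mostly up to about 70 µM; nearly all actives have a fitted effect of over 25% in size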). The method in brief:
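Readout is ONE-Glo luminescence, taken 30 min at room temperature after reagent addition, preceded by a CellTiter-Fluor viability read; BG1-Luc-4E2 cells had received compound and 17beta-estradiol for 21.5 h at 37 C.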

A short description of assay [17]: qHTS assay for small molecule agonists of the antioxidant response element (ARE) signaling pathway (AID 743202; active = well fitted activation curve with a large enough effect in the signal ratio in the repeat runs, not every such curve was filed as active; the % refers to the signal ratio). The method in brief: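 Steps: seed ARE-bla HepG2 cells (2,000/well); incubate 5 h at 37 C; add compounds by pin tool; incubate 16 h at 37 C; add FRET substrate; read fluorescence after 2 h at RT.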
Assay [18] is described as follows: qHTS assay for small molecule activators of the heat shock response signaling pathway (AID 743210; active = well fitted activation curve with a large enough effect in the signal ratio in the repeat runs, with a control signal flat, not every such curve was filed as active; the % refers to the signal ratio;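 note: HeLa cells with beta-lactamase reporter driven by heat shock elements; series mostly up to about 63 µM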). In outline:
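Activation of heat shock element-controlled beta-lactamase expression is measured in HeLa cells by LiveBLAzer FRET fluorescence, with compound exposure lasting 5 h at 37 C and substrate loading 2.5 h at room temperature.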

Aromatase (Homo sapiens), sequence (P11511 whole entry, looked up): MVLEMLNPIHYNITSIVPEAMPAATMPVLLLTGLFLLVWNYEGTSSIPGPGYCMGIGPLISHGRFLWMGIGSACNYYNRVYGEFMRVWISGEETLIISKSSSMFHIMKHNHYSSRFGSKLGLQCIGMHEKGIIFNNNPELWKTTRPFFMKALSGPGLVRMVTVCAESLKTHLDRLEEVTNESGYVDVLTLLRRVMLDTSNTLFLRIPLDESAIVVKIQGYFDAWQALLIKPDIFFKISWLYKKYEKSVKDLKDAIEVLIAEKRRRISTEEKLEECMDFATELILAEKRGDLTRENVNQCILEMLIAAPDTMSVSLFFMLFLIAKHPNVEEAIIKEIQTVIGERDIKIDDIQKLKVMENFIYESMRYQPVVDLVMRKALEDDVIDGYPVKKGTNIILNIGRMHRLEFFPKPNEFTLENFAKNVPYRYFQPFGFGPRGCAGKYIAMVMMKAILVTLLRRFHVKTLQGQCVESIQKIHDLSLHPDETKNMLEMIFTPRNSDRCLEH
Aryl hydrocarbon receptor (Homo sapiens), sequence (P35869 whole entry, looked up): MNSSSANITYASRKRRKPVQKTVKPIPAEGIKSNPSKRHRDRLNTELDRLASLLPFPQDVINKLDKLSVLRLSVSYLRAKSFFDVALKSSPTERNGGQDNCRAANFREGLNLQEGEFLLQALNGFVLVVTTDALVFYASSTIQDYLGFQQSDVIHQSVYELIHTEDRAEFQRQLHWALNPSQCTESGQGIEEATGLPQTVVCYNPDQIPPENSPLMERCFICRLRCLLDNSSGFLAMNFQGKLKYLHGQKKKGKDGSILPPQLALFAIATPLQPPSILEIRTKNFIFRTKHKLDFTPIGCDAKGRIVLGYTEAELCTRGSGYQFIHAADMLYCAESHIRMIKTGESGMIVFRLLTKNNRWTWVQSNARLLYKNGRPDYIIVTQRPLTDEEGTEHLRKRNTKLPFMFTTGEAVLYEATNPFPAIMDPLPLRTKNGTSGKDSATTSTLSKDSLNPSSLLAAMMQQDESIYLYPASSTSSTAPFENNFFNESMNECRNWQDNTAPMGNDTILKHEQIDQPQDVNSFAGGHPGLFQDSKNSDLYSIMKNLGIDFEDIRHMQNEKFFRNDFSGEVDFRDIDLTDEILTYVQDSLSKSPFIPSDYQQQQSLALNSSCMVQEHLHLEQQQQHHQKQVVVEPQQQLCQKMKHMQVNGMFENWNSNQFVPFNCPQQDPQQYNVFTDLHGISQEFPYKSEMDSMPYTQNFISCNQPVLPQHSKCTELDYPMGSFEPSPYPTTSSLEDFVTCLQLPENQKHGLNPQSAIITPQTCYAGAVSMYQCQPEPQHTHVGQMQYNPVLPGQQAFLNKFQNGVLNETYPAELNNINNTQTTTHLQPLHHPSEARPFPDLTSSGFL
Peroxisome proliferator-activated receptor gamma (Homo sapiens), sequence (P37231 whole entry, looked up): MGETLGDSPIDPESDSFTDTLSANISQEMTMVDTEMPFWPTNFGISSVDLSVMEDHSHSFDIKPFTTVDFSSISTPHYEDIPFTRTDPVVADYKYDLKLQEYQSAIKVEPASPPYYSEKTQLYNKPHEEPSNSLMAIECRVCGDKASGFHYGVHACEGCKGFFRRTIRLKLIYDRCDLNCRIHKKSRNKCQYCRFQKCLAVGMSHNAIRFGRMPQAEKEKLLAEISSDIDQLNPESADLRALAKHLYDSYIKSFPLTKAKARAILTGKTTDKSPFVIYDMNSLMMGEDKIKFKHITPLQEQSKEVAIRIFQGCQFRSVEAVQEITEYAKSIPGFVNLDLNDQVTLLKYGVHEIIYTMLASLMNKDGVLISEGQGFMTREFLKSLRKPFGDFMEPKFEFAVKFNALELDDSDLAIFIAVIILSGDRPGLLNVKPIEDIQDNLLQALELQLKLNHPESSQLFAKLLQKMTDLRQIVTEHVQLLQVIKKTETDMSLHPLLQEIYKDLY
Estrogen receptor (Homo sapiens), sequence (P03372 whole entry, looked up): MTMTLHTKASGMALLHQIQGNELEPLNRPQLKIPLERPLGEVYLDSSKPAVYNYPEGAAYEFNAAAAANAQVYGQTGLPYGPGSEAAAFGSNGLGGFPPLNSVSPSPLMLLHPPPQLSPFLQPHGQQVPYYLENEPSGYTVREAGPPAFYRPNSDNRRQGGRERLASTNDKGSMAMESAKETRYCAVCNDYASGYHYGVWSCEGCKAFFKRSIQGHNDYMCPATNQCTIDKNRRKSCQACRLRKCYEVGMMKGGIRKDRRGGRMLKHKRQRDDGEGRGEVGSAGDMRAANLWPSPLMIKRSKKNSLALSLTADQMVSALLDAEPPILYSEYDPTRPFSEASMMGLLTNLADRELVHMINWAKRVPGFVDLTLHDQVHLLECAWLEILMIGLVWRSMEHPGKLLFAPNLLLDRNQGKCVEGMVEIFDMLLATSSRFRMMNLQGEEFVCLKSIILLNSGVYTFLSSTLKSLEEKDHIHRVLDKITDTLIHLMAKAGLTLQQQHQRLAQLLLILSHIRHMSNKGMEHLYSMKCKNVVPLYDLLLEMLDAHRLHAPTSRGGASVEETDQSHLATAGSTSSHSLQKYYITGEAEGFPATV

Consider `CC(C)COC(=O)c1ccc(O)cc1`, for which the Potency result in assay [1], in [2], in [3], in assay [4], in [5] and in assay [6] was “inactive” each time. Moreover, the Potency result in [7], in assay [8], in [9], in [11], in [12] and in assay [13] was “inactive” each time. In addition, the molecule was called inactive in assay [10].
On to `Nc1ccc(F)cc1`, for which the Potency entry in [1], in [2], in assay [3], in assay [14], in assay [15] and in assay [16] was “inactive” throughout. For the same molecule, the Potency entry in [5], in [6], in assay [7], in [8], in assay [9] and in [11] was “inactive” each time. In addition, the Potency result in assay [17], in assay [12], in assay [13] and in assay [18] was “inactive” each time. Also, the outcome in assay [10] was inactive.
`O=C(O)/C=C/c1ccc(O)c(O)c1`: the Potency result in [1], in assay [2], in assay [3], in [4], in assay [5] and in assay [6] was “inactive” throughout. Besides, the Potency entry in assay [8], in [9], in [11], in assay [12], in assay [13] and in [18] was “inactive” in each case. Also, the outcome in assay [10] was inactive.
Consider `CNCc1ccc(NC(=O)c2c[nH]c3c2C(=O)CCC3)cc1`, for which the Potency entry in [1], in assay [2], in [3], in [4], in assay [5] and in assay [6] was “inactive” in each case. The Potency result in [7], in assay [9], in assay [11], in assay [12], in [13] and in assay [18] was “inactive” each time. In addition, in assay [8], the Potency is 1540 nM (active). The molecule was called inactive in assay [10].
Consider `CCCCCCCCCCCCCOC(=O)CCSCCC(=O)OCCCCCCCCCCCCC`, for which the Potency result in assay [1], in [2], in assay [3], in assay [4], in [5] and in [6] was “inactive” in each case. Moreover, the Potency result in assay [7], in assay [8], in assay [9], in assay [11], in assay [12] and in assay [13] was “inactive” throughout. Also, in assay [18], the Potency entry is “inactive”.
As for `Cc1c[nH]c2ccccc12`, the Potency result in assay [1], in assay [2], in assay [3], in assay [4], in [5] and in assay [6] was “inactive” throughout. Also, the Potency entry in [7], in [8], in [9], in assay [11], in assay [12] and in assay [13] was “inactive” throughout. Moreover, in assay [18], the Potency entry was “inactive”. For the same molecule, the call in assay [10] was inactive.
As for `CC(C)Cc1ccc(CC(=O)O)cc1`, the Potency entry in assay [1], in assay [2], in assay [3], in assay [4], in assay [5] and in [6] was “inactive” in each case. For the same molecule, the Potency result in [7], in assay [8], in assay [9], in assay [11], in assay [17] and in assay [12] was “inactive” in each case.
